Data: the supplement of paper PMC8728848
The full list was thinned out, with the strongest signals kept by preference.

Experiments:
Assay in all cases: glycan array binding signal (z-score within array); higher = stronger binding
Details in all cases: glycan notation: IUPAC condensed, linker removed
[1] = target: Fuc(a1-2)[Gal(a1-3)]Gal(b1-3)GlcNAc
Summary of the method: (§1)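 Negative Z-scores can be read as non-binding. The Z-score is calculated within each array and then averaged across arrays of one protein sequence at different concentrations or buffers and across linkers. Arrays, 3228 in all, were curated from the Consortium for Functional Glycomics database and kept only where the protein sequence was available.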

[2] = target: Fuc(a1-2)[Gal(a1-3)]Gal(b1-3)GlcNAc(b1-2)Man(a1-3)[Fuc(a1-2)[Gal(a1-3)]Gal(b1-3)GlcNAc(b1-2)Man(a1-6)]Man(b1-4)GlcNAc(b1-4)GlcNAc
Summary of the method: as §1

[3] = target: Fuc(a1-2)[Gal(a1-3)]Gal(b1-3)GlcNAc(b1-3)GalNAc
Summary of the method: as §1

[4] = target: Fuc(a1-2)[Gal(a1-3)]Gal(b1-3)GlcNAc(b1-6)GalNAc
Summary of the method: as §1

[5] = target: Fuc(a1-2)[Gal(a1-3)]Gal(b1-4)Glc
Summary of the method: as §1

[6] = target: Fuc(a1-2)[Gal(a1-3)]Gal(b1-4)GlcNAc
Summary of the method: as §1

[7] = target: Fuc(a1-2)[Gal(a1-3)]Gal(b1-4)GlcNAc(b1-2)Man
Summary of the method: as §1

[8] = target: Fuc(a1-2)[Gal(a1-3)]Gal(b1-4)GlcNAc(b1-2)Man(a1-3)[Fuc(a1-2)[Gal(a1-3)]Gal(b1-4)GlcNAc(b1-2)Man(a1-6)]Man(b1-4)GlcNAc(b1-4)GlcNAc
Summary of the method: as §1

[9] = target: Fuc(a1-2)[Gal(a1-3)]Gal(b1-4)GlcNAc(b1-2)Man(a1-3)[Fuc(a1-2)[Gal(a1-3)]Gal(b1-4)GlcNAc(b1-2)Man(a1-6)]Man(b1-4)GlcNAc(b1-4)[Fuc(a1-6)]GlcNAc
Summary of the method: as §1

[10] = target: Fuc(a1-2)[Gal(a1-3)]Gal(b1-4)GlcNAc(b1-3)GalNAc
Summary of the method: as §1

[11] = target: Fuc(a1-2)[Gal(a1-3)]Gal(b1-4)GlcNAc(b1-3)[Fuc(a1-2)[Gal(a1-3)]Gal(b1-4)GlcNAc(b1-6)]GalNAc
Summary of the method: as §1

[12] = target: Fuc(a1-2)[Gal(a1-3)]Gal(b1-4)[Fuc(a1-3)]GlcNAc(b1-3)GalNAc
Summary of the method: as §1

[13] = target: Fuc(a1-2)[GalNAc(a1-3)]Gal(b1-4)GlcNAc(b1-6)GalNAc
Summary of the method: as §1

[14] = target: Fuc(a1-3)[Gal(b1-4)]GlcNAc(b1-6)[Gal(b1-3)GlcNAc(b1-3)]Gal(b1-4)Glc
Summary of the method: as §1

[15] = target: Gal(b1-3)GlcNAc(b1-2)Man(a1-3)[Gal(b1-3)GlcNAc(b1-2)Man(a1-6)]Man(b1-4)GlcNAc(b1-4)[Fuc(a1-6)]GlcNAc
Summary of the method: as §1

[16] = target: Gal(b1-3)GlcNAc(b1-3)Gal(b1-4)GlcNAc(b1-3)Gal(b1-4)GlcNAc(b1-2)[Gal(b1-3)GlcNAc(b1-3)Gal(b1-4)GlcNAc(b1-3)Gal(b1-4)GlcNAc(b1-6)]Man(a1-6)[Gal(b1-3)GlcNAc(b1-3)Gal(b1-4)GlcNAc(b1-3)Gal(b1-4)GlcNAc(b1-2)Man(a1-3)]Man(b1-4)GlcNAc(b1-4)[Fuc(a1-6)]GlcNAc
Summary of the method: as §1

[17] = target: Gal(b1-3)[Fuc(a1-4)]GlcNAc
Summary of the method: as §1

Gal(b1-4)Glc = target: Gal(b1-4)Glc
Summary of the method: as §1

Gal(b1-4)Glc6S = target: Gal(b1-4)Glc6S
Summary of the method: as §1

[18] = target: Gal(b1-4)GlcNAc(a1-6)Gal(b1-4)GlcNAc
Summary of the method: as §1

[19] = target: Gal(b1-4)GlcNAc(b1-2)Man(a1-6)[GlcNAc(b1-2)Man(a1-3)]Man(b1-4)GlcNAc(b1-4)GlcNAc
Summary of the method: as §1

[20] = target: Gal(b1-4)GlcNAc(b1-3)Gal(b1-4)GlcNAc(b1-2)[Gal(b1-4)GlcNAc(b1-3)Gal(b1-4)GlcNAc(b1-6)]Man(a1-6)[Gal(b1-4)GlcNAc(b1-3)Gal(b1-4)GlcNAc(b1-2)Man(a1-3)]Man(b1-4)GlcNAc(b1-4)GlcNAc
Summary of the method: as §1

Gal3S6S(b1-4)GlcNAc = target: Gal3S6S(b1-4)GlcNAc
Summary of the method: as §1

Gal3S6S(b1-4)GlcNAc6S = target: Gal3S6S(b1-4)GlcNAc6S
Summary of the method: as §1

Gal6S(b1-4)GlcNAc = target: Gal6S(b1-4)GlcNAc
Summary of the method: as §1

[21] = target: GalNAc(b1-3)Gal(a1-4)Gal(b1-4)GlcNAc(b1-3)Gal(b1-4)Glc
Summary of the method: as §1

GalNAc(b1-3)GlcNAc = target: GalNAc(b1-3)GlcNAc
Summary of the method: as §1

[22] = target: GalNAc(b1-4)GlcNAc(b1-2)Man
Summary of the method: as §1

GalNAc3S(b1-4)GlcNAc = target: GalNAc3S(b1-4)GlcNAc
Summary of the method: as §1

[23] = target: GlcNAc(a1-4)Gal(b1-4)GalNAc
Summary of the method: as §1

[24] = target: GlcNAc(b1-3)Gal(b1-4)GlcNAc(b1-2)Man(a1-3)[GlcNAc(b1-3)Gal(b1-4)GlcNAc(b1-2)Man(a1-6)]Man(b1-4)GlcNAc(b1-4)GlcNAc
Summary of the method: as §1

[25] = target: GlcNAc(b1-3)Gal(b1-4)GlcNAc(b1-3)Gal(b1-4)GlcNAc(b1-3)Gal(b1-4)GlcNAc(b1-2)[GlcNAc(b1-3)Gal(b1-4)GlcNAc(b1-3)Gal(b1-4)GlcNAc(b1-3)Gal(b1-4)GlcNAc(b1-6)]Man(a1-6)[GlcNAc(b1-3)Gal(b1-4)GlcNAc(b1-3)Gal(b1-4)GlcNAc(b1-3)Gal(b1-4)GlcNAc(b1-2)Man(a1-3)]Man(b1-4)GlcNAc(b1-4)[Fuc(a1-6)]GlcNAc
Summary of the method: as §1

[26] = target: GlcNAc(b1-4)Gal(b1-4)GlcNAc
Summary of the method: as §1

[27] = target: Man(a1-2)Man(a1-6)[Man(a1-3)]Man(a1-6)[Man(a1-2)Man(a1-2)Man(a1-3)]Man
Summary of the method: as §1

[28] = target: Man(a1-3)[Man(a1-6)]Man(a1-6)[Man(a1-2)Man(a1-3)]Man(b1-4)GlcNAc(b1-4)GlcNAc
Summary of the method: as §1

[29] = target: Neu5Ac(a2-3)Gal(b1-3)GlcNAc(b1-3)Gal(b1-3)GlcNAc
Summary of the method: as §1

[30] = target: Neu5Ac(a2-3)Gal(b1-3)GlcNAc(b1-3)GalNAc
Summary of the method: as §1

[31] = target: Neu5Ac(a2-3)Gal(b1-4)GlcNAc(b1-2)Man(a1-3)[Neu5Ac(a2-3)Gal(b1-4)GlcNAc(b1-2)Man(a1-6)]Man(b1-4)GlcNAc(b1-4)GlcNAc
Summary of the method: as §1

[32] = target: Neu5Ac(a2-3)Gal6S(b1-4)GlcNAc
Summary of the method: as §1

[33] = target: Neu5Ac(a2-6)Gal(b1-4)GlcNAc(b1-2)Man(a1-3)[Neu5Ac(a2-6)Gal(b1-4)GlcNAc(b1-2)Man(a1-6)]Man(b1-4)GlcNAc(b1-4)GlcNAc
Summary of the method: as §1

[34] = target: Neu5Ac(a2-6)Gal(b1-4)GlcNAc(b1-2)Man(a1-6)[Gal(b1-4)GlcNAc(b1-2)Man(a1-3)]Man(b1-4)GlcNAc(b1-4)GlcNAc
Summary of the method: as §1

[35] = target: Neu5Ac(a2-6)Gal(b1-4)GlcNAc(b1-2)[Neu5Ac(a2-6)Gal(b1-4)GlcNAc(b1-4)]Man(a1-3)[GlcNAc(b1-4)][Neu5Ac(a2-6)Gal(b1-4)GlcNAc(b1-2)[Neu5Ac(a2-6)Gal(b1-4)GlcNAc(b1-6)]Man(a1-6)]Man(b1-4)GlcNAc(b1-4)GlcNAc
Summary of the method: as §1

[36] = target: Neu5Ac(a2-6)Gal(b1-4)GlcNAc(b1-3)GalNAc
Summary of the method: as §1

Neu5Ac(a2-8)Neu5Ac = target: Neu5Ac(a2-8)Neu5Ac
Summary of the method: as §1

[37] = target: Neu5Ac(a2-8)Neu5Ac(a2-3)[GalNAc(b1-4)]Gal(b1-4)Glc
Summary of the method: as §1

Neu5Gc(a2-6)GalNAc = target: Neu5Gc(a2-6)GalNAc
Summary of the method: as §1

B1: DrGRIFIN (Danio rerio), Q6DGJ1 (protein)
chain: MTLRFEASCPDGLCPGWSVILKGETPPEASKFEINFLCDRDDRVAFHFNPRFTESDIICNSYMANRWGQEERCNHFPLGVEEPFQIEIYSDNDHFHVYIDKAKVMQYKHRVEDLKTITKLQVVNDVKISSLEITKKLFY
B1 was tested, and the “glycan array binding signal (z-score)” value [1] was 5.95, the “glycan array binding signal (z-score)” value [2] was 10.6 and the “glycan array binding signal (z-score)” value [3] was 5.36. For the same binder, the “glycan array binding signal (z-score)” value [4] was 6.96, the “glycan array binding signal (z-score)” value [5] was 6.1 and the “glycan array binding signal (z-score)” value [6] was 6.44. The “glycan array binding signal (z-score)” value [7] was 9.46, the “glycan array binding signal (z-score)” value [8] was 4.9 and the “glycan array binding signal (z-score)” value [9] was 5.59. For the same binder, the “glycan array binding signal (z-score)” value [10] was 4.81, the “glycan array binding signal (z-score)” value [11] was 6.36 and the “glycan array binding signal (z-score)” value [12] was -0.062. The “glycan array binding signal (z-score)” value [13] was -0.23, the “glycan array binding signal (z-score)” value [14] was -0.109 and the “glycan array binding signal (z-score)” value [15] was -0.135. The “glycan array binding signal (z-score)” value [16] was -0.107, the “glycan array binding signal (z-score)” value [17] was -0.187 and the “glycan array binding signal (z-score)” value (Gal(b1-4)Glc) was -0.191. For the same binder, the “glycan array binding signal (z-score)” value (Gal(b1-4)Glc6S) was -0.201, the “glycan array binding signal (z-score)” value [18] was -0.172 and the “glycan array binding signal (z-score)” value [19] was -0.071. For the same binder, the “glycan array binding signal (z-score)” value [20] was -0.039, the “glycan array binding signal (z-score)” value (Gal3S6S(b1-4)GlcNAc) was -0.193 and the “glycan array binding signal (z-score)” value (Gal3S6S(b1-4)GlcNAc6S) was -0.097. For the same binder, the “glycan array binding signal (z-score)” value (Gal6S(b1-4)GlcNAc) was -0.181, the “glycan array binding signal (z-score)” value [21] was -0.12 and the “glycan array binding signal (z-score)” value (GalNAc(b1-3)GlcNAc) was -0.192. For the same binder, the “glycan array binding signal (z-score)” value [22] was -0.129, the “glycan array binding signal (z-score)” value (GalNAc3S(b1-4)GlcNAc) was -0.052 and the “glycan array binding signal (z-score)” value [23] was -0.154. For the same binder, the “glycan array binding signal (z-score)” value [24] was -0.132, the “glycan array binding signal (z-score)” value [25] was -0.163 and the “glycan array binding signal (z-score)” value [26] was -0.166. For the same binder, the “glycan array binding signal (z-score)” value [27] was -0.123, the “glycan array binding signal (z-score)” value [28] was -0.189 and the “glycan array binding signal (z-score)” value [29] was -0.131. The “glycan array binding signal (z-score)” value [30] was -0.117, the “glycan array binding signal (z-score)” value [31] was -0.141 and the “glycan array binding signal (z-score)” value [32] was -0.179. The “glycan array binding signal (z-score)” value [33] was -0.171, the “glycan array binding signal (z-score)” value [34] was -0.195 and the “glycan array binding signal (z-score)” value [35] was -0.026. For the same binder, the “glycan array binding signal (z-score)” value [36] was -0.217, the “glycan array binding signal (z-score)” value (Neu5Ac(a2-8)Neu5Ac) was -0.131 and the “glycan array binding signal (z-score)” value [37] was -0.146. For the same binder, the “glycan array binding signal (z-score)” value (Neu5Gc(a2-6)GalNAc) was -0.148.
